# This is a sample that favours compounds with a hit; in the whole collection about 0.86% have one here.
# A1 inhib: blocks A1 activity; caspase activation, % (no concentration beside the values); MEF A1-2A-BIM cells, caspase-Glo luminescence, 3 h; percent of clofoctol signal, DMSO as zero; AID 2241; 21,000 tested, 0.51% active;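 active = most replicate scores above 10, or exactly half above 10 with mean activity above 10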;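 note: effector caspase 3 and 7 activity cleaving a DEVD luciferin substrate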
# BJeLR viability: compounds reducing viability of BJeLR cells | BJeLR fibroblasts viability, CellTiterGlo ATP luminescence, 48 h; HRASV12, hTERT and SV40 LT/ST transformed | viability loss activity score, % (no concentration beside the values) | 30,000 tested, 0.64% active; in the data active = viability loss activity score above about 50%;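 note: higher score means fewer live cells and less ATP luminescence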
# Hits are given with their value; 0 = inactive; - = no result given.
SMILES,A1 inhib,BJeLR viability
OC[C@H]1O[C@@H](n2cnc3c(NCc4ccco4)ncnc32)[C@H](O)[C@@H]1O,0,0
O=C(CCn1c(SCc2ccc(F)cc2)nc2c(sc3ccccc32)c1=O)NCC1CCCO1 (centres undefined),-,0
COc1cc2ncnc(Nc3cccc(Br)c3)c2cc1OC,0,0
CC1(C)CC(=O)C=C(Sc2nc3ccccc3o2)C1,0,76
c1ccc2c(c1)NC(c1ccc3c(c1)OCO3)S2 (centres undefined),0,72
CC(=O)OC[C@]12[C@@H](OC(C)=O)C[C@@H]3[C@@H](OC(=O)c4ccccc4)[C@]1(OC3(C)C)[C@H](C)C[C@H](OC(=O)c1ccccc1)[C@@H]2OC(C)=O,0,0

# Assay outcomes deposited in PubChem by Broad Institute.
